Laboratory results taken from PubChem BioAssay (EPA / NIEHS).
The source made the active and inactive calls. How the source made its calls: active means hit-call score of the fitted dose curve at least 0.9, where 1 is the maximum; inactive means score below 0.9.

Legend:
[1] = read-out: Interleukin-6 (IL6), IL6 (gene 3569); experiment: BSK_CASM3C_IL6: BioMAP Diversity Plus: CASM3C Assay for Interleukin-6 (IL6) Biomarker Activity for (AID 2283040); settings: primary human coronary artery smooth muscle cells; actives raise or lower the signal
[2] = read-out: Tissue plasminogen activator (tPA), PLAT (gene 5327); experiment: BSK_BE3C_tPA: BioMAP Diversity Plus: BE3C Assay for Tissue plasminogen activator (tPA) Biomarker Activity (AID 2283041); settings: primary human bronchial epithelial cells; actives raise or lower the signal
Outline: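 Gain- or loss-of-signal in tPA, measured by ELISA, derived by bidirectional fitting against DMSO. Cells: human primary bronchial epithelial; read at 24 h after chemical dosing.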

[3] = read-out: Interleukin-8 (IL8), CXCL8 (gene 3576); experiment: BSK_CASM3C_IL8: BioMAP Diversity Plus: CASM3C Assay for Interleukin-8 (IL8) Biomarker Activity (AID 2283042); settings: primary human coronary artery smooth muscle cells; actives raise or lower the signal;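 further: IL-8 protein level quantified by ELISA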
[4] = read-out: Human Leukocyte Antigen - DR isotype (HLADR), HLA-DRA (gene 3122); experiment: BSK_CASM3C_HLADR: BioMAP Diversity Plus: CASM3C Assay for Human Leukocyte Antigen - DR isotype (HLADR) Biomarker Activity (AID 2283043); settings: primary human coronary artery smooth muscle cells; actives raise or lower the signal;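 further: cell-surface HLA-DR protein level quantified by ELISA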
[5] = read-out: Macrophage colony-stimulating factor (MCSF), CSF1 (gene 1435); experiment: BSK_CASM3C_MCSF: BioMAP Diversity Plus: CASM3C Assay for Macrophage colony-stimulating factor (MCSF) Biomarker Activity (AID 2283044); settings: primary human coronary artery smooth muscle cells; actives raise or lower the signal;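 further: M-CSF protein amount quantified by ELISA after 24 h exposure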
[6] = read-out: Low-density lipoprotein receptor (LDLR), LDLR (gene 3949); experiment: BSK_CASM3C_LDLR: BioMAP Diversity Plus: CASM3C Assay for Low-density lipoprotein receptor (LDLR) Biomarker Activity (AID 2283045); settings: primary human coronary artery smooth muscle cells; actives raise or lower the signal;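 further: LDLR protein level on the cell surface quantified by ELISA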
[7] = read-out: Monocyte Chemoattractant Protein-1 (MCP1), CCL2 (gene 6347); experiment: BSK_CASM3C_MCP1: BioMAP Diversity Plus: CASM3C Assay for Monocyte Chemoattractant Protein-1 (MCP1) Biomarker Activity (AID 2283046); settings: primary human coronary artery smooth muscle cells; actives raise or lower the signal;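 further: MCP-1 level quantified by ELISA 24 h after dosing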
[8] = BSK_CASM3C_Proliferation: Cell Proliferation Assessment in the BioMAP Diversity Plus: CASM3C Assay (AID 2283047); settings: primary human coronary artery smooth muscle cells;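 further: sulforhodamine B total protein stain as relative cell number at 560 nm; sub-confluent cells exposed 48 h before staining; fitted both ways against DMSO so gain or loss of cell number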
[9] = read-out: Monokine induced gamma interferon (MIG), CXCL9 (gene 4283); experiment: BSK_CASM3C_MIG: BioMAP Diversity Plus: CASM3C Assay for Monokine induced gamma interferon (MIG) Biomarker Activity (AID 2283048); settings: primary human coronary artery smooth muscle cells; actives raise or lower the signal;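 further: MIG protein level measured by ELISA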
[10] = read-out: serum amyloid A (SAA), SAA1 (gene 6288); experiment: BSK_CASM3C_SAA: BioMAP Diversity Plus: CASM3C Assay for serum amyloid A (SAA) Biomarker Activity (AID 2283049); settings: primary human coronary artery smooth muscle cells; actives raise or lower the signal;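 further: SAA protein level quantified by ELISA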
[11] = BSK_CASM3C_SRB: Viability Assessment in the BioMAP Diversity Plus: CASM3C Assay (AID 2283050); settings: primary human coronary artery smooth muscle cells;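 further: total protein by SRB staining as cytotoxicity measure in parallel cultures; cells exposed to compound for 24 h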
[12] = read-out: Thrombomodulin, THBD (gene 7056); experiment: BSK_CASM3C_Thrombomodulin: BioMAP Diversity Plus: CASM3C Assay for Thrombomodulin Biomarker Activity (AID 2283051); settings: primary human coronary artery smooth muscle cells; actives raise or lower the signal;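 further: thrombomodulin protein level measured by ELISA 24 h after dosing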
[13] = read-out: Tissue Factor, F3 (gene 2152); experiment: BSK_CASM3C_TissueFactor: BioMAP Diversity Plus: CASM3C Assay for Tissue Factor Biomarker Activity (AID 2283052); settings: primary human coronary artery smooth muscle cells; actives raise or lower the signal;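 further: cell surface tissue factor protein level read by ELISA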
[14] = read-out: Interferon-gamma inducible Protein 10 (IP10), CXCL10 (gene 3627); experiment: BSK_hDFCGF_IP10: BioMAP Diversity Plus: hDFCGF Assay for Interferon-gamma inducible Protein 10 (IP10) Biomarker Activity (AID 2283053); settings: primary human foreskin fibroblasts; actives raise or lower the signal
Outline: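 Cells: human dermal foreskin fibroblasts. Exposure: 24 h post-dosing. Detection: IP-10 ELISA, with values expressed against DMSO controls and fitted in both directions.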

[15] = read-out: Urokinase-type plasminogen activator receptor (uPAR), PLAUR (gene 5329); experiment: BSK_CASM3C_uPAR: BioMAP Diversity Plus: CASM3C Assay for Urokinase-type plasminogen activator receptor (uPAR) Biomarker Activity (AID 2283054); settings: primary human coronary artery smooth muscle cells; actives raise or lower the signal;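 further: cell-surface uPAR protein level quantified by ELISA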
[16] = read-out: Vascular cell adhesion molecule 1 (VCAM1), VCAM1 (gene 7412); experiment: BSK_CASM3C_VCAM1: BioMAP Diversity Plus: CASM3C Assay for Vascular cell adhesion molecule 1 (VCAM1) Biomarker Activity (AID 2283055); settings: primary human coronary artery smooth muscle cells; actives raise or lower the signal;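 further: VCAM-1 protein level quantified by ELISA on the cells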
[17] = read-out: Collagen III, COL3A1 (gene 1281); experiment: BSK_hDFCGF_CollagenIII: BioMAP Diversity Plus: hDFCGF Assay for Collagen III Biomarker Activity (AID 2283056); settings: primary human foreskin fibroblasts; actives raise or lower the signal
Outline: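 ELISA read-out of collagen III from human skin fibroblast cultures sampled 24 h post-dosing. Values were derived by bidirectional fitting relative to the DMSO vehicle control.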

[18] = read-out: Epidermal growth factor receptor (EGFR), EGFR (gene 1956); experiment: BSK_hDFCGF_EGFR: BioMAP Diversity Plus: hDFCGF Assay for Epidermal growth factor receptor (EGFR) Biomarker Activity (AID 2283057); settings: primary human foreskin fibroblasts; actives raise or lower the signal
Outline: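 Dosing human primary skin fibroblasts, then measuring surface EGFR by ELISA at 24 h, gives the endpoint; gains and losses relative to DMSO were fitted in both directions.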

[19] = BSK_hDFCGF_Proliferation: Cell Proliferation Assessment in the BioMAP Diversity Plus: hDFCGF Assay (AID 2283059); settings: primary human foreskin fibroblasts;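 further: curves fitted for both rise and fall of signal versus DMSO baseline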
Outline: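 Primary human foreskin fibroblasts, sub-confluent; […]; 10% TCA fix, 0.1% SRB stain, A560 total protein. Gain/loss fitted bidirectionally vs DMSO control.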

[20] = read-out: Interleukin-8 (IL8), CXCL8 (gene 3576); experiment: BSK_hDFCGF_IL8: BioMAP Diversity Plus: hDFCGF Assay for Interleukin-8 (IL8) Biomarker Activity (AID 2283058); settings: primary human foreskin fibroblasts; actives raise or lower the signal
Outline: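 Cells used are human skin primary fibroblasts. Chemical is added, cultures run 24 h, then IL-8 is quantified by ELISA, and gain or loss versus DMSO control is fitted in both directions.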

Measured: AC50

C=CC(=O)NC(C)(C)C
inactive: [1] | [2] | [3] | [4] | [5] | [6] | [7] | [8] | [9] | [10] | [11] | [12] | [13] | [14] | [15] | [16] | [17] | [18] | [19]

CC/C=C\C/C=C\C/C=C\CCCCCCCC(=O)OC
active: [1] 31.5 µM | [2] 9.51 µM | [3] 32.2 µM | [4] 12.1 µM | [5] 22.6 µM | [6] 28.7 µM | [7] 29.7 µM | [8] 8.6 µM | [9] 29.3 µM | [10] 26 µM | [11] 15.2 µM | [12] 36.2 µM | [13] 13.9 µM | [14] 10.7 µM | [15] 29.7 µM | [16] 14.8 µM | [17] 5.53 µM | [20] 20 µM | [19] 1.68 µM
inactive: [18]

CCN1CN(CC)CN(CC)C1
inactive: [1] | [2] | [3] | [4] | [5] | [6] | [7] | [8] | [9] | [10] | [11] | [12] | [13] | [14] | [15] | [16] | [17] | [18] | [20] | [19]

c1ccc2c(c1)[nH]c1ccccc12
inactive: [1] | [2] | [3] | [4] | [5] | [6] | [7] | [8] | [9] | [10] | [11] | [12] | [13] | [14] | [15] | [16] | [17] | [18] | [19]

Nc1cccc(N)n1
inactive: [1] | [2] | [3] | [4] | [5] | [6] | [7] | [8] | [9] | [10] | [11] | [12] | [13] | [14] | [15] | [16] | [17] | [18] | [20] | [19]
